Shown are actives, neighbours in structure and some others; about 4.7% of the full set was active somewhere.
D1 agonist: human D1 receptor agonism. AID 504660. P21728. activation, % at 2 µM. HEK293 T-REx D1 cells, calcium flux, agonist mode. 360,000 tested, 1% active
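Agonism was scored from calcium flux recorded over 180 s (1 read/s) after pintool compound addition, following a 10-cycle baseline. Cells were inducible force-coupled HEK293 TREx D1, plated overnight at 30 C and loaded with no-wash calcium dye.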
TRHR agonist: TRH receptor (human) agonism; AID 493084; activation, % at 2 µM; TRHR cells, calcium flux fluo-8, FDSS agonist mode; 360,000 tested, 0.18% active
Target sequence (P34981 whole entry, looked up): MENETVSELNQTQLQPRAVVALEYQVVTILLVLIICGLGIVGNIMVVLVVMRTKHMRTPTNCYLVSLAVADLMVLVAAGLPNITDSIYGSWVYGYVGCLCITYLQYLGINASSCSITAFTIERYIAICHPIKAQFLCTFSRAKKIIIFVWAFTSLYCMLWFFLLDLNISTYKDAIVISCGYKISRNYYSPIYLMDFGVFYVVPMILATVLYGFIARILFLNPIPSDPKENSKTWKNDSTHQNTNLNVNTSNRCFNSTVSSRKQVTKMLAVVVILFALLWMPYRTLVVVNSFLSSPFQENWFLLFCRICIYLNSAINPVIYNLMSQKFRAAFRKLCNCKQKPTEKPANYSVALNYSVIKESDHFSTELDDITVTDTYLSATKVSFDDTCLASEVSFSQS
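TRHR-expressing cells loaded with fluo-8 calcium dye; 23 nL library compound pin-transferred, kinetic FDSS fluorescence (Ex 480/Em 530) recorded about 180 s for agonist-induced calcium release, before a 10 nM TRH EC20 addition for potentiator mode.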
D1 antagonist: human D1 dopamine receptor antagonism; 360,000 tested, 3.2% active; AID 504652; activity change, negative = inhibition, % at 10 µM; HEK293 TREx D1 cells, calcium flux, dopamine EC80; stronger effect = lower value; P21728; in the data active = activity change below about -30%
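Calcium flux readout: force-coupled, inducible Hek293 Trex D1 line, cells induced overnight at 30 C with tetracycline, dye-loaded 30–90 min at RT. Antagonism scored against EC80 dopamine challenge given 180 s after compound.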
TRHR enhancer: allosteric enhancers of human TRH receptor; TRHR cells, fluo-8 calcium fluorescence, EC20 TRH enhancement; enhancement, % at 2 µM; 360,000 tested, 0.66% active; AID 493056; in the data active = enhancement above about 30%
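TRHR-expressing cells loaded with fluo-8 calcium dye were read kinetically (ex 480/em 530) during compound addition, then stimulated with an EC20 of TRH (10 nM final). Enhancement of the Gq-mediated intracellular calcium response was scored.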
D1 potentiator: enhances dopamine response at the human D1 receptor. HEK293 TREx D1 cells, calcium flux, dopamine EC20 potentiation. AID 504651. 360,000 tested, 0.036% active. potentiation, % at 10 µM; in the data active = potentiation above about 30%
Hits are given with their value. Rule as the data show it, unless noted: active = activation above about 30%; inactive = the rest.

How did Cc1ccccc1C(=O)c1cccn1CC(=O)NC(C)CCc1ccccc1 (stereo unspecified) do in these assays?
D1 agonist: inactive; TRHR agonist: inactive; D1 antagonist: inactive; TRHR enhancer: inactive; D1 potentiator: inactive

How did O=C(CCNC(=O)c1ccco1)Nc1cccc(Br)c1 do in these assays?
D1 agonist: inactive; TRHR agonist: inactive; D1 antagonist: -30.3; TRHR enhancer: inactive; D1 potentiator: inactive

How did O=C(Nc1ccccn1)[C@@H]1CCC(=O)N1C(=O)OCc1ccccc1 do in these assays?
D1 agonist: inactive; TRHR agonist: inactive; D1 antagonist: -31.3; TRHR enhancer: inactive; D1 potentiator: inactive

What do the screens show for `N#CN=C(c1ccccc1)c1ccccc1`?
D1 agonist: inactive; TRHR agonist: inactive; D1 antagonist: inactive; TRHR enhancer: inactive; D1 potentiator: inactive

How did Cc1cccc(-n2cc(-c3ccccc3)c3c(=O)[nH]cnc32)c1 do in these assays?
D1 agonist: inactive; TRHR agonist: inactive; D1 antagonist: -45.2; TRHR enhancer: inactive; D1 potentiator: inactive

How did Cc1cc(NC(=O)Cc2c(F)cccc2Cl)no1 do in these assays?
D1 agonist: inactive; TRHR agonist: inactive; D1 antagonist: -30.4; TRHR enhancer: inactive; D1 potentiator: inactive

What do the screens show for `O=C(O)COc1ccc(C(=O)c2ccccc2)cc1`?
D1 agonist: inactive; TRHR agonist: inactive; D1 antagonist: -30; TRHR enhancer: inactive; D1 potentiator: inactive

Results for CCOC(=O)C1CCCN(Cc2c(Cl)cccc2Cl)C1 (stereo unspecified) ?
D1 agonist: inactive; TRHR agonist: inactive; D1 antagonist: -36; TRHR enhancer: inactive; D1 potentiator: inactive

Results for O=C1CCC/C1=C\Nc1ccc(Cl)c([N+](=O)[O-])c1 ?
D1 agonist: inactive; TRHR agonist: inactive; D1 antagonist: -39.6; TRHR enhancer: inactive; D1 potentiator: inactive

Results for O=C1CN(C(=O)COC(=O)c2cccc(OCc3ccccc3)c2)c2ccccc2N1 ?
D1 agonist: inactive; TRHR agonist: inactive; D1 antagonist: -89; TRHR enhancer: inactive; D1 potentiator: inactive

What do the screens show for `O=C(O)C1C2CCC(O2)C1C(=O)Nc1ccc(Cl)cc1F` (stereo unspecified)?
D1 agonist: inactive; TRHR agonist: inactive; D1 antagonist: inactive; TRHR enhancer: inactive; D1 potentiator: inactive

Results for COc1cccc(C2CC(=O)Nc3c2c(=O)n(C)c2nc4ccccc4n32)c1OC (stereo unspecified) ?
D1 agonist: inactive; TRHR agonist: inactive; D1 antagonist: inactive; TRHR enhancer: inactive; D1 potentiator: inactive

What do the screens show for `N=C1c2ccccc2CN1c1ccc(N2CCOCC2)c(S(=O)(=O)Nc2ccc(Cl)cc2)c1`?
D1 agonist: 83; TRHR agonist: inactive; D1 antagonist: inactive; TRHR enhancer: inactive; D1 potentiator: inactive

Results for CS(=O)(=O)c1ccc(Cl)c(NC(=O)COC(=O)COc2ccc3c(c2)CCC3)c1 ?
D1 agonist: inactive; TRHR agonist: inactive; D1 antagonist: inactive; TRHR enhancer: inactive; D1 potentiator: inactive

How did Cc1ccc(NC(=O)CSc2ncn[nH]2)cc1 do in these assays?
D1 agonist: inactive; TRHR agonist: inactive; D1 antagonist: inactive; TRHR enhancer: inactive; D1 potentiator: inactive

What do the screens show for `CCc1sc(C(=O)NC2CCN(C)CC2)cc1Br`?
D1 agonist: 36.4; TRHR agonist: inactive; D1 antagonist: inactive; TRHR enhancer: inactive; D1 potentiator: inactive

What do the screens show for `COc1ccccc1NC(=O)c1ccc(-c2nn(C)c(=O)c3ccccc23)cc1`?
D1 agonist: inactive; TRHR agonist: inactive; D1 antagonist: inactive; TRHR enhancer: inactive; D1 potentiator: inactive

What do the screens show for `Cc1nc2c(c(=O)c3ccccc3n2C)c(=O)n1C1CCCCCC1`?
D1 agonist: 154.0; TRHR agonist: 32.8; D1 antagonist: inactive; TRHR enhancer: inactive; D1 potentiator: inactive

How did Cc1ccc(CNC(=O)CN(c2cccc([N+](=O)[O-])c2)S(=O)(=O)c2ccccc2)cc1 do in these assays?
D1 agonist: inactive; TRHR agonist: inactive; D1 antagonist: inactive; TRHR enhancer: inactive; D1 potentiator: inactive

How did CCCCOc1ccccc1C(=O)N(Cc1cccc(F)c1)C1CCS(=O)(=O)C1 (stereo unspecified) do in these assays?
D1 agonist: inactive; TRHR agonist: inactive; D1 antagonist: inactive; TRHR enhancer: inactive; D1 potentiator: inactive

Screening data as filed in PubChem BioAssay.
